Laboratory results: the supplement of paper PMC11732987, “Enantioselective OTUD7B fragment discovery through chemoproteomics screening and high-throughput optimisation” (Communications Chemistry, 2025)

Legend:
Test in all cases: log2 ratio of Biotin-Ahx-Ub-VS probe labelling (fragment/DMSO); higher = less target engagement (more negative = stronger competition), active = hit call of the paper (q ≤ 0.05, log2 ratio ≤ -1)
Conditions in all cases: compound concentration: 200 uM; treatment time: 3 h
USP42 = biological target: T1, USP42 (UniProt Q9H9J4)
T1 sequence (whole entry): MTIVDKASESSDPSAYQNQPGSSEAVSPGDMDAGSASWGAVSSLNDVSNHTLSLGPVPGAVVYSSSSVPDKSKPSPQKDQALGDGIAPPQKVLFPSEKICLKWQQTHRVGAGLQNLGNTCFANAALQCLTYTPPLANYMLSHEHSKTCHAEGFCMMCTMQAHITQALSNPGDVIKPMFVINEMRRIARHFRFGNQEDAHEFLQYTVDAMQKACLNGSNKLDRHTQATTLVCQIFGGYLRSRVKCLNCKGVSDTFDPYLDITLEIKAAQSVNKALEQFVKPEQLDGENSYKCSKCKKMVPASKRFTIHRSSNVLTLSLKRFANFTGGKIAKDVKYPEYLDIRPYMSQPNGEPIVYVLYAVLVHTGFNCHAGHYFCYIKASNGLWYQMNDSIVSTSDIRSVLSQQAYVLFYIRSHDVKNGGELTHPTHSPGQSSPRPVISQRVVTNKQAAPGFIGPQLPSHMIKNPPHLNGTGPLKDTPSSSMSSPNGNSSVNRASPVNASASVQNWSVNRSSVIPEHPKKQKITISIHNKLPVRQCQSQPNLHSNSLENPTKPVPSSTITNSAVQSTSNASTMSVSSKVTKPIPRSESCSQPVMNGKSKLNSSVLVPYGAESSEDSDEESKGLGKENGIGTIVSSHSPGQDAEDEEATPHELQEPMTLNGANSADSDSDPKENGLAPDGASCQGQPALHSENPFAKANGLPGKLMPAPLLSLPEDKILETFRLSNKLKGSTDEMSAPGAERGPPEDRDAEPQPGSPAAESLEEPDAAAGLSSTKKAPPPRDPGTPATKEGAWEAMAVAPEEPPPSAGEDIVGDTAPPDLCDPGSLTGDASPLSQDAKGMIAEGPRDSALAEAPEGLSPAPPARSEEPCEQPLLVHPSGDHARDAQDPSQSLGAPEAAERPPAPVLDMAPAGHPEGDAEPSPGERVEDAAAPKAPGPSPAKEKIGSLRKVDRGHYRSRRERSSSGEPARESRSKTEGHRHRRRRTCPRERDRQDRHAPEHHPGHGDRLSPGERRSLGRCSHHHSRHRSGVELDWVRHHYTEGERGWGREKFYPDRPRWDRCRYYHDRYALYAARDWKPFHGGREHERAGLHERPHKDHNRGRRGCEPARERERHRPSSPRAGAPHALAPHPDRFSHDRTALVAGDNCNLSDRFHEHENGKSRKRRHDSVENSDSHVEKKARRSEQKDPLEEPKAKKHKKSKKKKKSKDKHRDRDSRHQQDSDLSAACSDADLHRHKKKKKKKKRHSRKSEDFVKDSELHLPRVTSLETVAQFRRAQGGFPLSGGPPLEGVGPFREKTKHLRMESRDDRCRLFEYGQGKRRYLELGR
Outline: (§1)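 Each value is an average log2 ratio of fragment to vehicle, tested by unpaired t-test. The underlying Spectronaut label-free quantities were global-median-normalised, and only proteins with ≥2 unique peptides were included. Triplicate HEK293T lysate samples (495 µg) were exposed to fragment at 200 µM or vehicle for 3 h, then to Biotin-Ahx-Ub-VS at 0.5 µM final for 1 h, before NeutrAvidin enrichment of labelled DUBs, LysC and trypsin digestion, and diaPASEF LC-MS/MS.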

USP46 = USP46 (UniProt P62068)
Outline: as §1

USP47 = biological target: T2, USP47 (UniProt Q96K76)
T2 sequence (whole entry): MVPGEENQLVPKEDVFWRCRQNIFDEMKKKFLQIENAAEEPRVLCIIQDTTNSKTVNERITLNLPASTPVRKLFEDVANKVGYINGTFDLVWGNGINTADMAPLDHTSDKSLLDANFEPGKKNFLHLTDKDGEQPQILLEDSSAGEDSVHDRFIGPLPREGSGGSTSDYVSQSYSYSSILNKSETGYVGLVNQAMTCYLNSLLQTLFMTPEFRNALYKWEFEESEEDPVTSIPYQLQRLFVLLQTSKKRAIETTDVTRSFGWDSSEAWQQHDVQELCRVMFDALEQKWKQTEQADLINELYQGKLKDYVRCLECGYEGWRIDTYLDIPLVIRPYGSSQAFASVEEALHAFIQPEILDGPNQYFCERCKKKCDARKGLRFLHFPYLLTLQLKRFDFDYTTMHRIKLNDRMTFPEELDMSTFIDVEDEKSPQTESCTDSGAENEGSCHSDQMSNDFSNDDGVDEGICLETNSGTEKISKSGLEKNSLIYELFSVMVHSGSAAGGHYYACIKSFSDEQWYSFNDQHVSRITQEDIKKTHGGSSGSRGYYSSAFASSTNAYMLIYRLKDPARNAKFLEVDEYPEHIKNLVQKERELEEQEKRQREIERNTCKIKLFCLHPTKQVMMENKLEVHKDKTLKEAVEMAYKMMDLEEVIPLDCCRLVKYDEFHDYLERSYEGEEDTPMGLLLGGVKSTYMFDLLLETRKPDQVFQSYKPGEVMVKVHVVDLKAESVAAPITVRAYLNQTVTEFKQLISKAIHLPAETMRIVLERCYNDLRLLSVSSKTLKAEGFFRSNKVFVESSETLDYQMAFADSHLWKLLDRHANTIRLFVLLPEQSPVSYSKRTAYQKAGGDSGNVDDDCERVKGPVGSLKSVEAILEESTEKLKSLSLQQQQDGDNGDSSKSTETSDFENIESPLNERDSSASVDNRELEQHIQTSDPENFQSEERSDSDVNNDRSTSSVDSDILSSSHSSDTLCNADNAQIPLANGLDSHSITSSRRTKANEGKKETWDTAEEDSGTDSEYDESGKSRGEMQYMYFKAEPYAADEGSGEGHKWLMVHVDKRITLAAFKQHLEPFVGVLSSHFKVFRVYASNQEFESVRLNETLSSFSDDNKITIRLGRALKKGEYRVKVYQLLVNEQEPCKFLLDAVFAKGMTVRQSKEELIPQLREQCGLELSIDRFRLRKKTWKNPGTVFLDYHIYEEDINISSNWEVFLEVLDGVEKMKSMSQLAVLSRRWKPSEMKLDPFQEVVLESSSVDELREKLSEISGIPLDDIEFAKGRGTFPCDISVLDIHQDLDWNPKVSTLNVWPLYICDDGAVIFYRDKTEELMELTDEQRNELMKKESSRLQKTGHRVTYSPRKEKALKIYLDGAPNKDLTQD
Outline: as §1

USP48 = biological target: T3, USP48 (UniProt Q86UV5)
T3 sequence (whole entry): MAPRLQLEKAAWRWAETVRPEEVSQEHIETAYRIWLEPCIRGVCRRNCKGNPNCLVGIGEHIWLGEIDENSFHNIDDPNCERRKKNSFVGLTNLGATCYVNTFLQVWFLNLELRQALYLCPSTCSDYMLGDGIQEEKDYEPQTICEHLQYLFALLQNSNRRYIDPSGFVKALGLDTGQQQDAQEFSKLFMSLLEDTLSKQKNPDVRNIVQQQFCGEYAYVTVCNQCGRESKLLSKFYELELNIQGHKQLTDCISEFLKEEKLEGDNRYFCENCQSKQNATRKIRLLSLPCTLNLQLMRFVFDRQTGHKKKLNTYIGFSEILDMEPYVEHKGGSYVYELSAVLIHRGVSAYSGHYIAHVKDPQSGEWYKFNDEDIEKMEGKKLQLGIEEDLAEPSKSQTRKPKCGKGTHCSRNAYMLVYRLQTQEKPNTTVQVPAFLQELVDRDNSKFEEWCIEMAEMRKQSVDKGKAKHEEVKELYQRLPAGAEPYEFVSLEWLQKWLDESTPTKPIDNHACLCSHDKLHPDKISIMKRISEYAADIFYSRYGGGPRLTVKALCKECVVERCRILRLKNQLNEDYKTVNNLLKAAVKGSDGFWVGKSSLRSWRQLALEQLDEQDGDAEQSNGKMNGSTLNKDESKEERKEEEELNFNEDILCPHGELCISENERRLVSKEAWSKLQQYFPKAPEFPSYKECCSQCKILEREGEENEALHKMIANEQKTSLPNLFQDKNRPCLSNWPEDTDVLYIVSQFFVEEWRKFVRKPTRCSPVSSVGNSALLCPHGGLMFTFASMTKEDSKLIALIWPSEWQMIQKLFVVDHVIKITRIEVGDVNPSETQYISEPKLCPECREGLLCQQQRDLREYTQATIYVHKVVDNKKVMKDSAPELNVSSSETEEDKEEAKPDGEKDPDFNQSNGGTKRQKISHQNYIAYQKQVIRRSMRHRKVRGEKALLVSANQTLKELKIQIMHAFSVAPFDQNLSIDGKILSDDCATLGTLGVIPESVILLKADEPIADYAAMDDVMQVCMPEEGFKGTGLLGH
Outline: as §1

USP5 = biological target: T4, USP5 (UniProt P45974)
T4 sequence (whole entry): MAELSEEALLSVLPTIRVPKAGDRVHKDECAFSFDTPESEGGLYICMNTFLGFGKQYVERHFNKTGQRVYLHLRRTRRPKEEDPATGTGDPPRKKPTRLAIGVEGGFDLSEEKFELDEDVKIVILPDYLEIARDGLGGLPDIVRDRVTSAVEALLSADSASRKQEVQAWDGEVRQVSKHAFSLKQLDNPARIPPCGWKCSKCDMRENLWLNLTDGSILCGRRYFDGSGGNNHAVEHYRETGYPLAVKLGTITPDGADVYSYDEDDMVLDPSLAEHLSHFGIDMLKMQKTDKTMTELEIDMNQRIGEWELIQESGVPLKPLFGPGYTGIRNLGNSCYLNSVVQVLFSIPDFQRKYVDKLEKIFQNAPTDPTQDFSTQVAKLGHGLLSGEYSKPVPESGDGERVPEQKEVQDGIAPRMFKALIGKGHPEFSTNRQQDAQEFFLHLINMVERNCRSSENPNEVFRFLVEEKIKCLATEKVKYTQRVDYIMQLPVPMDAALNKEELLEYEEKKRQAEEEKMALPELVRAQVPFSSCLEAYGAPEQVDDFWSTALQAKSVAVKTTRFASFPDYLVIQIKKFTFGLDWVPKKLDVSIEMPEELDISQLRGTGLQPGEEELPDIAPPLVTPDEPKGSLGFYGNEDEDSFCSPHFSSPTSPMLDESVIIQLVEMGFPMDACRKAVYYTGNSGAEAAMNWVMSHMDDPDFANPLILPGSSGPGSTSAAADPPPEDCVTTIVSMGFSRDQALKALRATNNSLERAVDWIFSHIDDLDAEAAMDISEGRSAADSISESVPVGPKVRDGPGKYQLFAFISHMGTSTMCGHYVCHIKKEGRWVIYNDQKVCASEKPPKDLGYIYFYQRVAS
Outline: as §1

USP54 = USP54 (UniProt Q70EL1)
Outline: as §1

USP7 = USP7 (UniProt Q93009)
Outline: as §1

USP8 = biological target: T5, USP8 (UniProt P40818)
T5 sequence (whole entry): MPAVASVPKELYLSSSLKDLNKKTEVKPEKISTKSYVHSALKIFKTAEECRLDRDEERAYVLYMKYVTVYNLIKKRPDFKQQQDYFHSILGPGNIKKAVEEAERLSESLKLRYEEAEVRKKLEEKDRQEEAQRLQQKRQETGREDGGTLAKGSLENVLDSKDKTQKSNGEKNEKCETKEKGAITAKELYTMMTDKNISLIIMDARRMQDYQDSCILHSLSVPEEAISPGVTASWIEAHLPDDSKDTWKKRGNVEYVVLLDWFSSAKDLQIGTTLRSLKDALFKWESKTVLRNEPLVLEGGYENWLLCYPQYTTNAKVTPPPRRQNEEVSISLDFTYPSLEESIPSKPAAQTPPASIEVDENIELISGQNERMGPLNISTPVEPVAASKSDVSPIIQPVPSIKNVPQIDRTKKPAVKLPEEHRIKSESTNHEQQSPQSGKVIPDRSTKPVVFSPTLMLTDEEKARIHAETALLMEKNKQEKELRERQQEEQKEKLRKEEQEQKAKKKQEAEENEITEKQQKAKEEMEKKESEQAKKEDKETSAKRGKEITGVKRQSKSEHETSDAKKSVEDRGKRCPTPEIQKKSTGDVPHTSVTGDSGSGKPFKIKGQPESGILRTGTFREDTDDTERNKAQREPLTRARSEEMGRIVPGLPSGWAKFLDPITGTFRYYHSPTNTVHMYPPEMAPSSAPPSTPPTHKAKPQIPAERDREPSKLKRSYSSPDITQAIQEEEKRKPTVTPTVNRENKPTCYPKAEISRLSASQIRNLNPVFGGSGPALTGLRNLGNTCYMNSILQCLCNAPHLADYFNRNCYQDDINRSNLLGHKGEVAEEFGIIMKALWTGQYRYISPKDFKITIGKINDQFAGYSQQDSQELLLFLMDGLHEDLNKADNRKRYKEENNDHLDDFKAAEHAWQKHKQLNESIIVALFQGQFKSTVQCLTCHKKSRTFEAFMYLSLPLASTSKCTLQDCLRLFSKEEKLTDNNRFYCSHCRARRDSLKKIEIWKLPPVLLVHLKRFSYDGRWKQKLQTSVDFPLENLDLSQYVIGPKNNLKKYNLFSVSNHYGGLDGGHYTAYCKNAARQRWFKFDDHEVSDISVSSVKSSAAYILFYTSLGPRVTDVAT
Outline: as §1

USP9X = USP9X (UniProt Q93008)
Outline: as §1

UniProt O00487 = biological target: UniProt O00487
Outline: as §1

Measured: log2 ratio of Biotin-Ahx-Ub-VS probe labelling

Sequence of USP9X (Q93008 whole entry): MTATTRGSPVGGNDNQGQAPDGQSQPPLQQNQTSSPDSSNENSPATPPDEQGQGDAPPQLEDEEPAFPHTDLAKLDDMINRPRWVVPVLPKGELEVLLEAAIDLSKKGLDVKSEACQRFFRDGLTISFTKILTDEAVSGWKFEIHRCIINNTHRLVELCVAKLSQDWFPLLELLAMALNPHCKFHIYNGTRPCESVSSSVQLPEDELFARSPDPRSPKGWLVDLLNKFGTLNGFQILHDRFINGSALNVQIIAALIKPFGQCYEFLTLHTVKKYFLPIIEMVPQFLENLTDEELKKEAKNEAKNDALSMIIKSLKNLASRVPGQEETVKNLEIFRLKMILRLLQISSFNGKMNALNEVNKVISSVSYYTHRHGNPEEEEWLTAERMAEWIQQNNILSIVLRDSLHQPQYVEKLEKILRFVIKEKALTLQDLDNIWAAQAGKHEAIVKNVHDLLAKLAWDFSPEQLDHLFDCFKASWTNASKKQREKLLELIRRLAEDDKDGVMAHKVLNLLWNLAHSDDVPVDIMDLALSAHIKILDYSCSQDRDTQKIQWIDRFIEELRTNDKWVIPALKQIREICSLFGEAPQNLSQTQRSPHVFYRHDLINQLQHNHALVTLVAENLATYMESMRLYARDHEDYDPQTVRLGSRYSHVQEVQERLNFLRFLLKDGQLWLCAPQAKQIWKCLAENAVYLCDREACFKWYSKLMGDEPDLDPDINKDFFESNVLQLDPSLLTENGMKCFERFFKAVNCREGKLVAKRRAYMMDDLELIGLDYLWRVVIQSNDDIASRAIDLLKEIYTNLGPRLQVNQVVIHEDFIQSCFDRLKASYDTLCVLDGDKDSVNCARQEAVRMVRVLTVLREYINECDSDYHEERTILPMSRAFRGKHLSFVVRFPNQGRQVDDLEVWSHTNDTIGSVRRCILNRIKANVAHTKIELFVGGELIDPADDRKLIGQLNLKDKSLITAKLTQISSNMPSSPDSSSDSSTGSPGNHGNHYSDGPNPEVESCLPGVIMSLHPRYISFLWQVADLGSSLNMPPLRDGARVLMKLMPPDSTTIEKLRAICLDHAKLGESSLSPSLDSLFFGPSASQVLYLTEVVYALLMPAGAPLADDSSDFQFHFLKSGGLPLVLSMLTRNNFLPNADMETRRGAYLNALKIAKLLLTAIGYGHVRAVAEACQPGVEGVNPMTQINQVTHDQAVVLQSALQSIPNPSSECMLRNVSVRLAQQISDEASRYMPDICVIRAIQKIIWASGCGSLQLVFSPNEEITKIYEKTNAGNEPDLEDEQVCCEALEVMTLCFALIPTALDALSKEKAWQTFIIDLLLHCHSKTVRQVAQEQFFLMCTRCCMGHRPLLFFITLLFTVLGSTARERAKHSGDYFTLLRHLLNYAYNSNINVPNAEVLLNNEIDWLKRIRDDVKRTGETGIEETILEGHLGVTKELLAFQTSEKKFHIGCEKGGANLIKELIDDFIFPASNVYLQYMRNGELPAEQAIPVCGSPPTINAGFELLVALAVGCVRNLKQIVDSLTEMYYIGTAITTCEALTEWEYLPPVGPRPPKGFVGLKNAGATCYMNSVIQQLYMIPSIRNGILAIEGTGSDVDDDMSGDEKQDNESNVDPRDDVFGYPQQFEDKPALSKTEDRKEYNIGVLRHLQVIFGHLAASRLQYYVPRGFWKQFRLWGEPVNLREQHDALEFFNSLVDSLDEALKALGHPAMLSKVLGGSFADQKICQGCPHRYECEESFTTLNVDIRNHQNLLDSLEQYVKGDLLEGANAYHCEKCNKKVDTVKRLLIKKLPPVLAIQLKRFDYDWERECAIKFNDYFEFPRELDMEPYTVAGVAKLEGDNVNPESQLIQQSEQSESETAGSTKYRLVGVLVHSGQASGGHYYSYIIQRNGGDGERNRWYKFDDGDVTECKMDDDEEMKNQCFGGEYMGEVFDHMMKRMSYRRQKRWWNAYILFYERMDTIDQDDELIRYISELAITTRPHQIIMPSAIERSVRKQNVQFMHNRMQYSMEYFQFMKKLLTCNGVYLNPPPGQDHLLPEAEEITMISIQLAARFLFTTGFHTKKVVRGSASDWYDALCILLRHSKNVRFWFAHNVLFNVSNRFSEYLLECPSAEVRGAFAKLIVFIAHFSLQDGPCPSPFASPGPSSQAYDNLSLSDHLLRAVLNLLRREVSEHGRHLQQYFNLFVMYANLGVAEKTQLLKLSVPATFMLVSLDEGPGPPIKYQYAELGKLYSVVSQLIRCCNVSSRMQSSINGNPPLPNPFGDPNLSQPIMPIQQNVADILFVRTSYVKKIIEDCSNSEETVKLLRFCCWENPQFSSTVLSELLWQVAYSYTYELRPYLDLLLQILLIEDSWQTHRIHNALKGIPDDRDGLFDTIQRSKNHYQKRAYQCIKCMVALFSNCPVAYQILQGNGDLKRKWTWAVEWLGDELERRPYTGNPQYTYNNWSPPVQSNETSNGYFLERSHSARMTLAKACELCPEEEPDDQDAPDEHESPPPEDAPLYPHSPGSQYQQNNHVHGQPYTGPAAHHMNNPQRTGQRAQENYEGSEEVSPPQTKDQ
Sequence of UniProt O00487 (O00487 whole entry): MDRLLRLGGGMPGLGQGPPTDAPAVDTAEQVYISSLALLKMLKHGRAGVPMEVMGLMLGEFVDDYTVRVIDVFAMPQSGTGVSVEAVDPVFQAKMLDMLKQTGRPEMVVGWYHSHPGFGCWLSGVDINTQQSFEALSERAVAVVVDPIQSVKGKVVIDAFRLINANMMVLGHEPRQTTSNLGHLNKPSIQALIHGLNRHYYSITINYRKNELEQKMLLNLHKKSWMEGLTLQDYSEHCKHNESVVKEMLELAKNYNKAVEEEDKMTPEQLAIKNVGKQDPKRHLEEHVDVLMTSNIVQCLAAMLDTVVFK
Sequence of USP46 (P62068 whole entry): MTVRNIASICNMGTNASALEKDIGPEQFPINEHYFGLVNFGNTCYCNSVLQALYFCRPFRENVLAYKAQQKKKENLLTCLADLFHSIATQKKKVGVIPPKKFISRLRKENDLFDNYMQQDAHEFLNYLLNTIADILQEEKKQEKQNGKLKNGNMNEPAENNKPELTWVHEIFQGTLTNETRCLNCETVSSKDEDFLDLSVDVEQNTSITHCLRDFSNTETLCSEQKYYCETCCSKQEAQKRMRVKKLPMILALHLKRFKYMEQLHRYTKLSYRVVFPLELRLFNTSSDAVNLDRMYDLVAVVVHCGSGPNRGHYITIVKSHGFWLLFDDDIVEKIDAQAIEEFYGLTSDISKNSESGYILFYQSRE
Sequence of USP54 (Q70EL1 whole entry): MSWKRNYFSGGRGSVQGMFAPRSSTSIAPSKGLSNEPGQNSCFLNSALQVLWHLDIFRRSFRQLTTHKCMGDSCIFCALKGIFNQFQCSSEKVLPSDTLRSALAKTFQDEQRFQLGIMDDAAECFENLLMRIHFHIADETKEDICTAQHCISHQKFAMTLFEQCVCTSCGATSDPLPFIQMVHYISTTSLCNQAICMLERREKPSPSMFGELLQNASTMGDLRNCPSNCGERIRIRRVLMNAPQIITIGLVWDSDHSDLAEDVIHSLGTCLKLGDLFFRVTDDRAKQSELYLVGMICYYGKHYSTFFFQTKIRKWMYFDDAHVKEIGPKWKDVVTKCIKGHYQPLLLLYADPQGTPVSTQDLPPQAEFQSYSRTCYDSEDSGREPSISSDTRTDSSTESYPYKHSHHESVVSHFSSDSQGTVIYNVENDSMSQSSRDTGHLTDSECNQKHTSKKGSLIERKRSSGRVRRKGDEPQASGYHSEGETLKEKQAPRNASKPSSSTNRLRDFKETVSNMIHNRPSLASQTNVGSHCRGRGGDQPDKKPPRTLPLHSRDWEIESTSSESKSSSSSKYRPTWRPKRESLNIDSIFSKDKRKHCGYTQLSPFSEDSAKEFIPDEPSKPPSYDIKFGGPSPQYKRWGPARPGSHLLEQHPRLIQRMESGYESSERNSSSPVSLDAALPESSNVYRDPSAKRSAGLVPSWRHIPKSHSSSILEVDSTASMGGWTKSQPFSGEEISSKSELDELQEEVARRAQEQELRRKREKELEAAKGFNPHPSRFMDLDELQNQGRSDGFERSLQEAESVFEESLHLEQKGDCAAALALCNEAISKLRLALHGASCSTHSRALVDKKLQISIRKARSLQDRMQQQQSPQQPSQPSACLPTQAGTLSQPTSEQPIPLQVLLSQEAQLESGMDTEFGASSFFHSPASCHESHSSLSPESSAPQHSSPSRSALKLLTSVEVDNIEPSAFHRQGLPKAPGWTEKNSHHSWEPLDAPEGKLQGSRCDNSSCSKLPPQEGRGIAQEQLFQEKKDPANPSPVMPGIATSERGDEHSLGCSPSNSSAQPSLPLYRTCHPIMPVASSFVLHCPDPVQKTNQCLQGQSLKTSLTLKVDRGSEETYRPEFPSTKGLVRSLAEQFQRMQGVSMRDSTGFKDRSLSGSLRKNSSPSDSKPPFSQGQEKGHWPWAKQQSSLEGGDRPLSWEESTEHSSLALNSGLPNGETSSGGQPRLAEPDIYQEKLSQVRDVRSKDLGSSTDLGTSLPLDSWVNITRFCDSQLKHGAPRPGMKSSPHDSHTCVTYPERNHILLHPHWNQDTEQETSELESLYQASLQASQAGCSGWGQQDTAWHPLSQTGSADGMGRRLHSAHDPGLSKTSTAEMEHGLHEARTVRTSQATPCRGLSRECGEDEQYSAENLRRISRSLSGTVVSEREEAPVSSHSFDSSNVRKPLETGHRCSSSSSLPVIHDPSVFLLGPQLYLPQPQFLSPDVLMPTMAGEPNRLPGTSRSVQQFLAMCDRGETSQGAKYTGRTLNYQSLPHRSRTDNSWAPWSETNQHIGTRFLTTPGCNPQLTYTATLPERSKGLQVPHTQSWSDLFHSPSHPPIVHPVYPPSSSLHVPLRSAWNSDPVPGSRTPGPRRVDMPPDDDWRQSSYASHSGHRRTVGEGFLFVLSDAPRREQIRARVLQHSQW

Cc1ccc(C(=O)NCCNC(=O)CCl)cc1
inactive: USP42 -0.216 | USP46 0.0112 | USP47 -0.158 | USP48 -0.318 | USP5 -0.123 | USP54 0.576 | USP7 -0.262 | USP8 -0.271 | USP9X -0.316 | UniProt O00487 -0.0816

Cc1ccc(CN(CCO)C(=O)CCl)cc1
inactive: USP42 -0.148 | USP46 -0.105 | USP47 -0.828 | USP48 -0.292 | USP5 -0.134 | USP54 0.222 | USP7 -0.788 | USP8 -0.664 | USP9X -0.526 | UniProt O00487 -0.0465

CN(C(=O)CCl)c1nc2ccccc2s1
inactive: USP42 0.236 | USP46 -0.305 | USP47 -0.107 | USP48 -0.574 | USP5 -0.191 | USP54 -0.996 | USP7 -0.566 | USP8 -0.0186 | USP9X -0.325 | UniProt O00487 -0.00105
